# Data taken from ChEMBL document CHEMBL3988442, “University of Dundee, Small-Polar-MMV Screening Library” (2021).
# For some assays here: Measured potencies and affinities stand elsewhere.
# Legend:
# Parameters in all cases: scale not given: direction of the effect not stated beside the values
# [1] = target: Protein translocase subunit SecA (Escherichia coli (strain K12)) (UniProt P10408); test: Assay to Identify E. coli SecA ATPase Inhibitors; type: functional; conditions: 30 µM
# [2] = target: T1, Ubiquitin-activating enzyme e1, putative (Leishmania donovani (strain BPK282A1)) (UniProt E9BSI1); test: Leishmania donovani Ubiquitin Activating Enzyme (LdE1); type: functional; conditions: 30 µM
# T1 sequence (whole entry): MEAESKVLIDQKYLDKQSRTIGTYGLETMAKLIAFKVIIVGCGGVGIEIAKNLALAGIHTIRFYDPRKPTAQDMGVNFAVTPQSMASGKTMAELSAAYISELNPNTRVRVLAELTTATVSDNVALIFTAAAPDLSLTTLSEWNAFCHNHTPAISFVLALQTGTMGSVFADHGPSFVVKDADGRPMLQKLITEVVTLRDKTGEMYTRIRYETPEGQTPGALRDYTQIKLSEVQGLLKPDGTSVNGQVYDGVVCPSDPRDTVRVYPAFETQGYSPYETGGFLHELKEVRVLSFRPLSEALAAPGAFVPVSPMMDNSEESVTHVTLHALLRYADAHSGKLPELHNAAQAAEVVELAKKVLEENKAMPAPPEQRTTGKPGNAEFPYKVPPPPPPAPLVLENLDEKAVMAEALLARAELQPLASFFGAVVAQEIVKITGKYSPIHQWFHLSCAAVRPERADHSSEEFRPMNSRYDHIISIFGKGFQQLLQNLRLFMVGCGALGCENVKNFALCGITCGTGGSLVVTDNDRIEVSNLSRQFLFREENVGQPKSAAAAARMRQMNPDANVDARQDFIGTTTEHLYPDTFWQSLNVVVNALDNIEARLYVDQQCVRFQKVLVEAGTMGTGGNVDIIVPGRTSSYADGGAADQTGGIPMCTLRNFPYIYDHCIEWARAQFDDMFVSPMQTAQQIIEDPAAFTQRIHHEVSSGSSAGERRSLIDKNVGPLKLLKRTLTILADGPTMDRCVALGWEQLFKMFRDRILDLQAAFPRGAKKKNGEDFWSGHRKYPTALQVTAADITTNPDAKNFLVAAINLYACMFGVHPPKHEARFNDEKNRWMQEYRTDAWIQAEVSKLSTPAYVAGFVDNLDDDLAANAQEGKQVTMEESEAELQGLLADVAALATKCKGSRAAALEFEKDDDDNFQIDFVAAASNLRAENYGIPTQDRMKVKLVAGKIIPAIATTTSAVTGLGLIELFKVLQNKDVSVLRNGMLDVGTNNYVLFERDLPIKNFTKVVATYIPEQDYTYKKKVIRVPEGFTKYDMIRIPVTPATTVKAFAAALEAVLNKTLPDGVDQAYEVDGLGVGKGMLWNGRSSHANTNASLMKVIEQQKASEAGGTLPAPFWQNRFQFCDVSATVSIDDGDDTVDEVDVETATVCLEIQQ
# [3] = target: AMP-activated protein kinase, AMPK (Homo sapiens) (UniProt P54646+O43741+P54619+Q9UGJ0+Q9Y478+Q13131+Q9UGI9); test: AMP-dependent Kinase enzyme assay. An in vitro enzyme assay that detects ADP turnover that is directly proportional to AMPK activity. This uses naive AMPK that is activated during the assay with MK-8722; type: functional; conditions: 30 µM
# [4] = target: Sialic acid-binding Ig-like lectin 9 (Homo sapiens) (UniProt Q9Y336); test: Hs-Siglec9 ALPHAscreen SOP 20170721; conditions: 10 µM
# Chain of Sialic acid-binding Ig-like lectin 9 (Homo sapiens) (Q9Y336 whole entry): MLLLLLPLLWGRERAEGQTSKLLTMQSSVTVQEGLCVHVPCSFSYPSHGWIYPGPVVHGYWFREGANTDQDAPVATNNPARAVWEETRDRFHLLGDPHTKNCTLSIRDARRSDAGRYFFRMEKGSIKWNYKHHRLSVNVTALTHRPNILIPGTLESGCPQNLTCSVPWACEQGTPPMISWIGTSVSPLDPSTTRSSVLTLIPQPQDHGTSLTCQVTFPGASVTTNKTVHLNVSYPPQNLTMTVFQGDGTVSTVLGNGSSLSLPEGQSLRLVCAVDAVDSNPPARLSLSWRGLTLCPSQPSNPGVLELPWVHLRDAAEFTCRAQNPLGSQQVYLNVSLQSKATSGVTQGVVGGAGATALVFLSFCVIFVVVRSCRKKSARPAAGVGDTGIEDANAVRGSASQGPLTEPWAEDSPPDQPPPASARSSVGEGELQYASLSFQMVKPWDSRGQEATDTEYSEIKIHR
# Trypanosoma cruzi = test: Trypanosoma cruzi phosphomannomutase and mannose-1-phosphate guanylyltransferase assay; type: functional; conditions: 10 µM
# [5] = target: T2, Arginase-2, mitochondrial (Homo sapiens) (UniProt P78540); test: in vitro enzyme assay to detect the production of urea directly proportional to the activity of Arginase II; type: functional; conditions: 33.3 µM; note: in the data most compounds retested in dose-response had high values
# T2 sequence (whole entry): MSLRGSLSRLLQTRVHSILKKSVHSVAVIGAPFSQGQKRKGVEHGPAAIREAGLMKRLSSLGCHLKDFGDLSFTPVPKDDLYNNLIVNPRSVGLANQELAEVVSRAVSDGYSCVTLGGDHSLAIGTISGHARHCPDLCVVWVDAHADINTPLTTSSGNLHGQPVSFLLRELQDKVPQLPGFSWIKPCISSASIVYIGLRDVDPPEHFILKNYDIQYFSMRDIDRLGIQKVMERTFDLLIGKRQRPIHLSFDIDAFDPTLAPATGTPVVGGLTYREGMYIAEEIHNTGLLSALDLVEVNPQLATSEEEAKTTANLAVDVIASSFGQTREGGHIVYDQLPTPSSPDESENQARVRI
# [6] = target: T3, Proteasome subunit beta (Trypanosoma cruzi) (UniProt O96673); test: Trypanosoma cruzi proteasome chymotrypsin-like activity (TcProtChymo) assay.; note: in the data most compounds retested in dose-response had high values; type: functional; conditions: 9.37 µM
# T3 sequence (whole entry): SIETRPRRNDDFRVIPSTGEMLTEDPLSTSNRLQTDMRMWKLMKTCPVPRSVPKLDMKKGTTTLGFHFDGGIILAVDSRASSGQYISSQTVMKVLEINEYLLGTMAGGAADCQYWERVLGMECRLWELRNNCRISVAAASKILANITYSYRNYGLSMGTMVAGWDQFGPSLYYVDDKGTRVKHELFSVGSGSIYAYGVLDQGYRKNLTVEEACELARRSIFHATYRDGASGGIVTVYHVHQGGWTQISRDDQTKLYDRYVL
# Homo sapiens = species on record: Homo sapiens; test: To identify inhibition of the IFN signalling (Jak-Stat) pathway via expression of an eGFP reporter gene under the control of an IFN-stimulated response element (ISRE) containing MxA promoter.; type: functional; conditions: 30 µM
# [7] = target: T4, Tyrosyl-tRNA synthetase, putative (Trypanosoma cruzi (strain CL Brener)) (UniProt Q4DSP6); test: Trypanosoma cruzi tyrosyl tRNA synthetase (TcYRS) _High Tyrosine SOP; type: functional; conditions: 30 µM; note: in the data most compounds retested in dose-response had high values
# T4 sequence (whole entry): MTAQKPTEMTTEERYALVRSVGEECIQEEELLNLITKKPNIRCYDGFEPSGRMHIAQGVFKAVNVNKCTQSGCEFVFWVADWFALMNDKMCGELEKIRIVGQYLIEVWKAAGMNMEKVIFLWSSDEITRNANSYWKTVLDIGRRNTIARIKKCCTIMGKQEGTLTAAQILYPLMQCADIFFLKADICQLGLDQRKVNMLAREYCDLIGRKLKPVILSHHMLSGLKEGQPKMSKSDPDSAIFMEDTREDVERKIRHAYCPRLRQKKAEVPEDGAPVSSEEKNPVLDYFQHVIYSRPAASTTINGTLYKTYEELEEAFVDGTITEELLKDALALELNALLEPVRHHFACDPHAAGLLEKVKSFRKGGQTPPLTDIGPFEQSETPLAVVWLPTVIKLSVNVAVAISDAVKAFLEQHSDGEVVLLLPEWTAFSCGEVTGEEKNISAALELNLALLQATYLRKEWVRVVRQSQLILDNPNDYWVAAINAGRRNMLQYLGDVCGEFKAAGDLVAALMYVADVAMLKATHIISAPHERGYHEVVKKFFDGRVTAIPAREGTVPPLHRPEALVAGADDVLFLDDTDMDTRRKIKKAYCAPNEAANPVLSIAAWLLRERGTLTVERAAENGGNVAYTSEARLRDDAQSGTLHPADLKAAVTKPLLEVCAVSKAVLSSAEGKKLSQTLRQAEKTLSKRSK
# [8] = target: T4, Tyrosyl-tRNA synthetase, putative (Trypanosoma cruzi (strain CL Brener)); test: Trypanosoma cruzi tyrosyl tRNA synthetase (TcYRS) SOP; type: functional; conditions: 30 µM
# [9] = target: Chromo domain-containing protein 1 (Saccharomyces cerevisiae (strain ATCC 204508 / S288c) (Baker's yeast)) (UniProt P32657); test: ScCHD-1 Enzyme Inhibition Assay; type: functional; conditions: 30 µM; note: in the data most compounds retested in dose-response had high values
# Chain of Chromo domain-containing protein 1 (Saccharomyces cerevisiae (strain ATCC 204508 / S288c) (Baker's yeast)) (P32657 whole entry, the tested form may be a part): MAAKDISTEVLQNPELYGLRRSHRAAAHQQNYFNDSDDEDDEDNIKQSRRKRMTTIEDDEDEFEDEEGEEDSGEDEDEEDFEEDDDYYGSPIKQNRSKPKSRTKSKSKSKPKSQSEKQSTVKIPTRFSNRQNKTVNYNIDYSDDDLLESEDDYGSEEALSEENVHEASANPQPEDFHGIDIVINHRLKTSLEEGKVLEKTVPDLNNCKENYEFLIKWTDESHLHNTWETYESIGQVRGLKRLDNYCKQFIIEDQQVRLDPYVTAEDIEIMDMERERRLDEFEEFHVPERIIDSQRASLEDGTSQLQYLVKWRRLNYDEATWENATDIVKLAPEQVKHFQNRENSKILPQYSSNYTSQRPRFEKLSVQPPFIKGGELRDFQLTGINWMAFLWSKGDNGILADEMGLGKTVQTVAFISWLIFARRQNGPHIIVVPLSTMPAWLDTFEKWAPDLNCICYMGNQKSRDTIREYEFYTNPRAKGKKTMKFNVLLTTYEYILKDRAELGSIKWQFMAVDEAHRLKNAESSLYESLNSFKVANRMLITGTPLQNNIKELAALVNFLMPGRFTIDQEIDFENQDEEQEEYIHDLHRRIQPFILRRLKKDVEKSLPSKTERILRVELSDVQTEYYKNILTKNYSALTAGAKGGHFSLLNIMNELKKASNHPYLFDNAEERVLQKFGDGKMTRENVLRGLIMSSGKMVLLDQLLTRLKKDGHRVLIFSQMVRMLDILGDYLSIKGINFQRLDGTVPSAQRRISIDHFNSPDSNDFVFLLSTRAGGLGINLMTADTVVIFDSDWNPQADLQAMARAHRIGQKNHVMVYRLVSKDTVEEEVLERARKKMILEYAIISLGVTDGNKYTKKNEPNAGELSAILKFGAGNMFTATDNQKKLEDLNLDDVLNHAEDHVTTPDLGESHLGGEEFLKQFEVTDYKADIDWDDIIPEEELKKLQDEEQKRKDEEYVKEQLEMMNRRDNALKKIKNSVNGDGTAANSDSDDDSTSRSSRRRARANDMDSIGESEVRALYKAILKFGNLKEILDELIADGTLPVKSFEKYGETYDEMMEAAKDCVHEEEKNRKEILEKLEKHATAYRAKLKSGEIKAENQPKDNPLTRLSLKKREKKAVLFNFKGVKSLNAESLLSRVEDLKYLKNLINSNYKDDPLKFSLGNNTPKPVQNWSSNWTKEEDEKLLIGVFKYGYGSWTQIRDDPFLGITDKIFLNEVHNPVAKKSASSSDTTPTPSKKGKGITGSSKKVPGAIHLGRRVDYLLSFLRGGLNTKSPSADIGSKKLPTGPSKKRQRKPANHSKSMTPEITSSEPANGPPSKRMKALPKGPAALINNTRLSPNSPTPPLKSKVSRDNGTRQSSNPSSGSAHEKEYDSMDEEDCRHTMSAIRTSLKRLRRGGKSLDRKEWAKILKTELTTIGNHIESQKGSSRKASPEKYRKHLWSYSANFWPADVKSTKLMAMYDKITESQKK
# Chain of Protein translocase subunit SecA (Escherichia coli (strain K12)) (P10408 whole entry): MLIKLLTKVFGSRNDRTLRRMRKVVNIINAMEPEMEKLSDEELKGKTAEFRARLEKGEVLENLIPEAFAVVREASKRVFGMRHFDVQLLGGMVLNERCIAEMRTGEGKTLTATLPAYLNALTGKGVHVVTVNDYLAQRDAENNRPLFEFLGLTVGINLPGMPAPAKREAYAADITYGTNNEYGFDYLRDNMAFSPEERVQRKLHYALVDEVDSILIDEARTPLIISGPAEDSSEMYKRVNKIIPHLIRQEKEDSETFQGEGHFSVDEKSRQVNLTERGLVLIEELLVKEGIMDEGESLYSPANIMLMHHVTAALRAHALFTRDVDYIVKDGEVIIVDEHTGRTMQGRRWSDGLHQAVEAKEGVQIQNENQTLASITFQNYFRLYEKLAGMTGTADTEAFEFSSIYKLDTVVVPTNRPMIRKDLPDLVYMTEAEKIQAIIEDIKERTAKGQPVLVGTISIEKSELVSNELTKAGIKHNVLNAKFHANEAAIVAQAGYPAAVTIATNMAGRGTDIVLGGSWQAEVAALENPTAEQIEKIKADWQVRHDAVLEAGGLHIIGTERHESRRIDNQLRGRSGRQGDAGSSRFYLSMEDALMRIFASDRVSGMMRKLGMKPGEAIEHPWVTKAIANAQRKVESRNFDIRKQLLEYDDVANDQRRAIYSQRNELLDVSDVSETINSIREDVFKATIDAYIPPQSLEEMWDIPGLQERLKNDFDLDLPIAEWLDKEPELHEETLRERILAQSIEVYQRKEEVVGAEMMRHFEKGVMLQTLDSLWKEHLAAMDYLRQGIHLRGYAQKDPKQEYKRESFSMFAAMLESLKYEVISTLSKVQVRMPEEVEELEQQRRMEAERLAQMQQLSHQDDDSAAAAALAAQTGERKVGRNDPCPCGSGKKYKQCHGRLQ
Compound,Percent Effect [1] [%],Percent Effect [2] [%],Percent Effect [3] [%],Percent Effect [4] [%],Percent Effect (Trypanosoma cruzi) [%],Percent Effect [5] [%],Percent Effect [6] [%],Percent Effect (Homo sapiens) [%],Percent Effect [7] [%],Percent Effect [8] [%],Percent Effect [9] [%]
CC(C)c1nc(C(=O)NCCn2ccnc2)nn1-c1cccc(F)c1,-6,15.8,-4.38,-4.66,-3.46,-6.47,1.1,-1.8,1.48,6.17,-5.42
Cc1nnc2n1CCN(Cc1ncc(-c3ccc(Cl)cc3)o1)C2,-5,-18.4,8.78,14.6,3.38,2.3,-0.167,7.71,5.39,7.32,-5.79
Cc1cccc(CN(C)Cc2nc3c(cnn3C)c(=O)[nH]2)c1,-3.57,21.1,-0.412,-12.2,-5.51,-5.04,3.3,-2.73,8.37,23.5,-7.57
COCCNC(=O)c1sc(Nc2ccc(Cl)cn2)nc1C,-1.6,20,-8.36,6.95,0.589,-3.7,17.2,5.99,6.35,10.3,-10.7
Cc1noc(CN(Cc2ccc3c(c2)OCO3)C2CCCC2)n1,-1.22,10.8,-9.58,6.53,-1.04,-12,6.67,29.7,3.45,3.7,-9.8
Cc1cccc(OCCNC(=O)CN2CCCC2Cn2cccn2)c1 (configuration not stated),-2.54,-5.26,-4.16,6.34,4.95,-4.32,-0.931,-9.42,5.42,11.1,-3.56
CCn1c(=O)nc2n1C(=O)N(c1cccc(Cl)c1)C2,-5.8,6.67,-1.98,-4.32,-0.786,2.29,13.7,-10.2,8.47,15.4,-7.77
CN(C)CCN1CCO[C@H]2CN(Cc3cnn(C)c3)C[C@H]21,-3.56,0,-1.78,7.45,-4.2,2.73,2.83,-0.175,5.38,11.1,-3.54
CN1C(=O)C(C)(C)COc2cc(NS(=O)(=O)c3ccccc3)ccc21,-2.86,8.22,-14,10.6,-0.979,2.27,14.2,46.6,-8.6,12.5,-7.69
CC(O)CN1CCN(C(=O)c2cccc(CC#N)c2)CC1 (configuration not stated),-0.303,23.4,-4.34,-2.88,0.749,3.92,12.7,27,6.8,2.44,-4.3
COCc1nc(C(=O)N2CCCCC2Cn2cccn2)cs1 (configuration not stated),-1.64,-7.89,-1.7,-2.08,6.82,-3.24,-0.761,-20.6,0.493,3.7,3.28
CCC(=O)NCc1cc(Br)c(OC)c(OC)c1,-7.41,5.33,-0.145,4.49,4.19,-9.9,5.75,-1.33,1.64,11.1,-3.06
O=C(CN1CCCCC1Cn1cncn1)NCCc1ccc(F)cc1 (configuration not stated),-0.868,15.2,-4.02,-10.5,-6.89,-2.28,8.27,37.4,8.37,11.4,-9.46
c1ccc(NCc2cn3c(n2)CN(Cc2cccnc2)CC3)nc1,-5.07,13.5,2.94,-3.31,-2.83,4.78,23.6,4.12,-1.08,10.3,0.00712
Cc1nc(C)c(CC(=O)N2C[C@H]3CC[C@@H]2CN(C(=O)N(C)C)C3)c(=O)[nH]1,-12.8,0,-2.11,-2.97,-5.18,-1.74,-2.49,26.8,-1.07,-1.24,-2.75
COCCO[C@@H]1CCN(C(=O)c2ccc(C)o2)[C@@H]1Cc1cccnc1,-5.36,0,9.87,-4.82,-3.91,4.17,8.03,2.29,5.94,8.54,-1.12
CC(=O)N1CC(=O)N(c2cnn(C)c2)CC12CCN(Cc1ccoc1)C2 (configuration not stated),-1.18,5.41,1.2,-0.95,1.95,1.25,-1.61,5.16,2.97,11,-1.77
CN(Cc1nnc(-c2ccco2)o1)CC1CCCN1c1cccnn1 (configuration not stated),-4.76,10.4,-4.64,-13.5,-0.881,2.32,21.9,15.6,4.76,9.41,-19.2
CCn1cc(NC(=O)NCC(O)c2ccccc2)cn1 (configuration not stated),-2.26,12.7,-8.7,13.4,-1.98,1.52,3.19,-8.48,1.48,13.9,-3.66
CN(C)CCN(Cc1cccc(C(F)(F)F)c1)C(=O)c1cc[nH]n1,1.05,-4.17,-0.743,-0.91,-4.57,2.65,5.61,6.86,-3.16,-10.3,-3.17
Cn1c(NCC(O)c2ccc(F)cc2F)c(C#N)c(=O)n(C)c1=O (configuration not stated),-4.86,17.7,-12.9,-5.84,1.6,6.46,4.01,-3.56,5.42,13.9,-7.19
CC(C)(C)c1n[nH]c(C2CN(C(=O)c3cc(C4CC4)on3)CCO2)n1 (configuration not stated),-2.82,7.89,1.22,-5.79,5.55,-8.28,-4.7,0.97,1.06,5.2,-10.8
